Assay results reported in PubChem BioAssay (EPA / NIEHS).
Results filed as inconclusive are left out. Activity calls are given as the source filed them. How the source made its calls, unless noted: active means hit-call score of the fitted dose curve at least 0.9, where 1 is the maximum; inactive means score below 0.9.

Columns and labels:
[1] = biological target: Paired box protein Pax-6 (Homo sapiens) (UniProt P26367); experiment: ATG_Pax6_CIS: Attagene CIS-FACTORIAL HepG2 Assay for human Paired Box 6 (PAX6) (AID 2282956); conditions: HepG2 CIS-FACTORIAL PAX6 reporter transcription, RNA readout; actives raise or lower the signal
Paired box protein Pax-6 (Homo sapiens), sequence (P26367 whole entry, looked up): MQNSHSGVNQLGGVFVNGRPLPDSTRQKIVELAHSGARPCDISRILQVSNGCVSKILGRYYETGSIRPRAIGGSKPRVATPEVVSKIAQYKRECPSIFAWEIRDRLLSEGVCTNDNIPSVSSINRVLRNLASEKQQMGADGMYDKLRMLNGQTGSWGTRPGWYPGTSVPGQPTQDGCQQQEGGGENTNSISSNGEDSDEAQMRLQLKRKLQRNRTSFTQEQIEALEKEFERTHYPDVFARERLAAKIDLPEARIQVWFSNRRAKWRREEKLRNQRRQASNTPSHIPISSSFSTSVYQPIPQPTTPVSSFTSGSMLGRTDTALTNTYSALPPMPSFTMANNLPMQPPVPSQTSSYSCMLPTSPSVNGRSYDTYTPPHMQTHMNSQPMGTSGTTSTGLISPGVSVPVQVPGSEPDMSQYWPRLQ
Summary of the method: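 DMSO-referenced bidirectional fits of reporter mRNA fluorescence; HepG2 with transient cis-promoter MRTUs, 24 h post-dose, RT-PCR plus capillary electrophoresis detection.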

[2] = ATG_PXRE_CIS: Attagene CIS-FACTORIAL HepG2 Assay for human Pregnane X Receptor Element (PXRE) (AID 2282957); conditions: HepG2 Attagene CIS-FACTORIAL PXRE reporter, mRNA; actives raise or lower the signal
Summary of the method: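 Read-out: fluorescence of reporter-specific RT-PCR products resolved by capillary electrophoresis, fitted bidirectionally relative to DMSO. Human HepG2 liver cells carried transfected cis-promoter reporter units and were exposed to chemicals for 24 h.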

[3] = ATG_PPRE_CIS: Attagene CIS-FACTORIAL HepG2 Assay for human Peroxisome Proliferator-activated Response Element (PPRE) (AID 2282958); conditions: HepG2 PPRE cis-element reporter, Attagene transcription factor profiling; actives raise or lower the signal
Summary of the method: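 Measured endpoint: PPRE-controlled reporter mRNA, detected by RT-PCR and capillary electrophoresis fluorescence, from transiently transfected HepG2 cells 24 h after dosing. Curves fitted in both directions using DMSO baseline.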

[4] = ATG_Sox_CIS: Attagene CIS-FACTORIAL HepG2 Assay for human SRY-box transcription factor (SOX) (AID 2282960); conditions: HepG2 Attagene cis-factorial SOX reporter, mRNA; actives raise or lower the signal
Summary of the method: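 Gain- or loss-of-signal endpoint, fitted bidirectionally with DMSO as negative control. Based on reporter mRNA from transfected HepG2 cells harvested 24 h post-treatment and quantified via RT-PCR and capillary electrophoresis.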

[5] = biological target: Transcription factor Sp1 (Homo sapiens) (UniProt P08047); experiment: ATG_Sp1_CIS: Attagene CIS-FACTORIAL HepG2 Assay for human Specificity Protein 1 (Sp1) (AID 2282961); conditions: HepG2 Sp1 cis-reporter transcription, actives raise or lower the signal
Transcription factor Sp1 (Homo sapiens), sequence (P08047 whole entry, looked up, the tested form may be a part): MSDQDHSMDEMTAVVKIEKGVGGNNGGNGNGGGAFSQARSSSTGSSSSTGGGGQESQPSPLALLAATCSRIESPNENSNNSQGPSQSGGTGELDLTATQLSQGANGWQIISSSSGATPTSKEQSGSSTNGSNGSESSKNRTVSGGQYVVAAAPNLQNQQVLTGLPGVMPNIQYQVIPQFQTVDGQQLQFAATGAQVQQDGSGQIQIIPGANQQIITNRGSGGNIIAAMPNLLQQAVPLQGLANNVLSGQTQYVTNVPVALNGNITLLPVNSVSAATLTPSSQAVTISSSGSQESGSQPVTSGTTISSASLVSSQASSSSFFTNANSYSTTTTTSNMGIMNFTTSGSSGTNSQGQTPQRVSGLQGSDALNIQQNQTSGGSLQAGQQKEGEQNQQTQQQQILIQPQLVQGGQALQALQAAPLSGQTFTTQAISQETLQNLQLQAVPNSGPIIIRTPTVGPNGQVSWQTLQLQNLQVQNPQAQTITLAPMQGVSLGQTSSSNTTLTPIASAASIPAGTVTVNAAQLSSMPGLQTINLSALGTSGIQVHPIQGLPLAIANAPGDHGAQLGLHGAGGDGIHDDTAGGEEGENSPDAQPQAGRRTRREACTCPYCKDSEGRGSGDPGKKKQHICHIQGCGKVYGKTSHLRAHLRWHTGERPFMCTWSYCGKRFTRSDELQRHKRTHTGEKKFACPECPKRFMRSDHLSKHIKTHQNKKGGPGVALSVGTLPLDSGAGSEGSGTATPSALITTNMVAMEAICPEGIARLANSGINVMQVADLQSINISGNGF
Summary of the method: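 Endpoint reflects endogenous Sp1 transcriptional activity, not an exogenous fusion protein: HepG2 cells with transfected cis-regulated reporters, 24 h dosing, RT-PCR/capillary electrophoresis mRNA read-out, DMSO-normalised bidirectional fit.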

[6] = ATG_SREBP_CIS: Attagene CIS-FACTORIAL HepG2 Assay for human Sterol Regulatory Element Binding (SREBP) (AID 2282962); conditions: HepG2 Attagene cis-factorial SREBP reporter, mRNA; actives raise or lower the signal
Summary of the method: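 In this cis-format assay, HepG2 liver cells express reporters controlled by promoter elements responsive to native transcription factors. Exposure lasts 24 h; reporter mRNA fluorescence from capillary electrophoresis gives the signal, fitted bidirectionally against DMSO.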

[7] = biological target: Signal transducer and activator of transcription 3 (Homo sapiens) (UniProt P40763); experiment: ATG_STAT3_CIS: Attagene CIS-FACTORIAL HepG2 Assay for human Signal Transducer and Activator of Transcription 3 (STAT3) (AID 2282963); conditions: HepG2, Attagene cis-factorial STAT3 reporter transcription; actives raise or lower the signal
Signal transducer and activator of transcription 3 (Homo sapiens), sequence (P40763 whole entry, looked up): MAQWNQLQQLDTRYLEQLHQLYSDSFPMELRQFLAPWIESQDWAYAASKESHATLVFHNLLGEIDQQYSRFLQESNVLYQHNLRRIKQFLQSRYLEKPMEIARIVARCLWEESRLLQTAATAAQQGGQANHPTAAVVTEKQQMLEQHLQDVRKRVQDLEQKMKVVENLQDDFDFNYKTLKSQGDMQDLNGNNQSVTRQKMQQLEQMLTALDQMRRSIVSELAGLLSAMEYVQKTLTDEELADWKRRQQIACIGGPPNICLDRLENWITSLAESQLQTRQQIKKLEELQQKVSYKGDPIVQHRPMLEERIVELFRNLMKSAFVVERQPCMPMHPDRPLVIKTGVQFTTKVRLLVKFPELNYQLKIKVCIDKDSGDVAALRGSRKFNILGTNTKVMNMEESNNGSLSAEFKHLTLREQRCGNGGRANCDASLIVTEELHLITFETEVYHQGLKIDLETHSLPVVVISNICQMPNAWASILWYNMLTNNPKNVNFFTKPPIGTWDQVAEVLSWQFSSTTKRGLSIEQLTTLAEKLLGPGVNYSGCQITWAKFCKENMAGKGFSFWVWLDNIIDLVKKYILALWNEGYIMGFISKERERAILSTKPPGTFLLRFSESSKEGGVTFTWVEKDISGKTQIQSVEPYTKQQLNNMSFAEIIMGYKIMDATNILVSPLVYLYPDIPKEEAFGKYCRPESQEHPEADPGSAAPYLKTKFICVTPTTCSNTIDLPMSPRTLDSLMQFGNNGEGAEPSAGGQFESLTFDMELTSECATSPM
Summary of the method: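 Cis-factorial format: endogenous transcription factors in HepG2 drive transfected reporter units. After 24 h treatment, reporter RNA was reverse-transcribed, amplified, FAM-labelled and HpaI-digested before CE analysis; activity scored in both directions against DMSO.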

[8] = ATG_TA_CIS: Attagene CIS-FACTORIAL HepG2 Assay for human TA Basal Promoter (AID 2282964); conditions: HepG2 Attagene CIS-factorial TA basal promoter reporter; actives raise or lower the signal
Summary of the method: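 Transient MRTU transfection of HepG2 preceded 24 h compound exposure. Reporter mRNA levels were then read by RT-PCR with capillary electrophoresis, and this background-control endpoint was fitted bidirectionally to DMSO.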

[9] = ATG_TCF_b_cat_CIS: Attagene CIS-FACTORIAL HepG2 Assay for human T-Cell-Factor with beta-catenin (TCF/b-cat) (AID 2282965); conditions: HepG2 TCF/beta-catenin cis-reporter transcription, actives raise or lower the signal
Summary of the method: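 Measured: reporter mRNA in HepG2 transiently transfected with cis-promoter reporter units, 24 h after chemical addition. Fitting was bidirectional, DMSO as negative control.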

[10] = ATG_TAL_CIS: Attagene CIS-FACTORIAL HepG2 Assay for human TAL Basal Promoter (AID 2282966); conditions: HepG2 Attagene cis-factorial TAL promoter reporter; actives raise or lower the signal;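 further: background control endpoint measuring basal TAL promoter reporter mRNA not a specific factor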
Summary of the method: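 HepG2, transient MRTU transfection, 24 h compound exposure; RNA → oligo(dT) RT → PCR → 6-FAM primer extension → HpaI digest → CE fluorescence. Bidirectional curve fit vs DMSO. Background-control readout.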

[11] = ATG_TGFb_CIS: Attagene CIS-FACTORIAL HepG2 Assay for human Transforming Growth Factor (TGF) (AID 2282967); conditions: HepG2 Attagene CIS TGFb reporter, mRNA transcription; actives raise or lower the signal
Summary of the method: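 After a 24-hour incubation with compound, transfected HepG2 cells were lysed for RNA; reporter cDNA was amplified, fluorescently end-labeled and separated by CE. DMSO served as baseline for bidirectional fits.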

[12] = ATG_VDRE_CIS: Attagene CIS-FACTORIAL HepG2 Assay for human Vitamin D Receptor Element (VDRE) (AID 2282968); conditions: HepG2 VDRE cis-reporter transcription, actives raise or lower the signal
Summary of the method: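 Measures endogenous factor activity through cis-element-driven reporter transcripts in transiently transfected HepG2. Cells are treated 24 h; reporter mRNA is quantified by RT-PCR and capillary electrophoresis; fitting is bidirectional.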

[13] = biological target: Nuclear receptor subfamily 1 group I member 3 (Homo sapiens) (UniProt Q14994); experiment: ATG_CAR_TRANS: Attagene TRANS-FACTORIAL HepG2 Assay for human Constitutive Androstane Receptor (CAR) (AID 2282969; active means hit-call score of the fitted dose curve at least 0.9, where 1 is the maximum;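 further: activators raise reporter mRNA above DMSO so AC50 marks induction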); conditions: HepG2 Attagene TRANS-FACTORIAL CAR reporter
Nuclear receptor subfamily 1 group I member 3 (Homo sapiens), sequence (Q14994 whole entry, looked up, the tested form may be a part): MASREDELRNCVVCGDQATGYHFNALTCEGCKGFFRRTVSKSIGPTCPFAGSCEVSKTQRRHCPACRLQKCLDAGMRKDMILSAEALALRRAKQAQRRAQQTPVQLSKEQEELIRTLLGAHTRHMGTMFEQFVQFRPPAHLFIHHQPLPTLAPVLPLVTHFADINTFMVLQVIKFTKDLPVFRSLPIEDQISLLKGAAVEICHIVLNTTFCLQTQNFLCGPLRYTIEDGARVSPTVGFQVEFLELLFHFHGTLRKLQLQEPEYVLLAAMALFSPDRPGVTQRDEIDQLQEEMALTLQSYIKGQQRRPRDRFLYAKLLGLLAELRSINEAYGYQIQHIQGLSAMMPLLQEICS
Summary of the method: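 Signal is reporter mRNA induction relative to DMSO, measured 24 h after dosing by RT-PCR with fluorescent primer extension and capillary electrophoresis. Human HepG2 liver cells carried transiently transfected chimeric NR-Gal4/GAL4-UAS reporter constructs.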

[14] = biological target: Steroid hormone receptor ERR1 (Homo sapiens) (UniProt P11474); experiment: ATG_ERRa_TRANS: Attagene TRANS-FACTORIAL HepG2 Assay for human Estrogen-Related Receptor alpha (ERRa) (AID 2282971; active means hit-call score of the fitted dose curve at least 0.9, where 1 is the maximum); conditions: HepG2 Attagene TRANS reporter, ERRa transactivation
Steroid hormone receptor ERR1 (Homo sapiens), sequence (P11474 whole entry, looked up, the tested form may be a part): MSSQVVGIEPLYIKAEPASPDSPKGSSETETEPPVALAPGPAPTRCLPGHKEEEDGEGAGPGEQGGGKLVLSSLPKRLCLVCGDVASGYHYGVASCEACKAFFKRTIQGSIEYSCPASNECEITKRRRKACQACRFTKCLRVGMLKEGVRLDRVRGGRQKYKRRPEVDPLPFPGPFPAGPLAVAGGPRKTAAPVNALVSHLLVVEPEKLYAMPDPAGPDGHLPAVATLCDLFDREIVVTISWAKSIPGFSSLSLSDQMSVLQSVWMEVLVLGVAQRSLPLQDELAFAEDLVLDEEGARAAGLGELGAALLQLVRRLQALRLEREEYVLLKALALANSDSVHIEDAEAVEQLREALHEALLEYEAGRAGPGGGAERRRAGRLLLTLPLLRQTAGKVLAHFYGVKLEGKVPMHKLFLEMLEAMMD
Summary of the method: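 Transfected HepG2, 24 h dosing, ERRa-Gal4 chimera driving GAL4-UAS reporter. Readout: reporter mRNA via RT-PCR plus capillary electrophoresis (fluorescence). Positive direction vs DMSO control.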

[15] = biological target: X-box-binding protein 1 (Homo sapiens) (UniProt P17861); experiment: ATG_Xbp1_CIS: Attagene CIS-FACTORIAL HepG2 Assay for human X-box Binding Protein 1 (XBP1) (AID 2282972); conditions: HepG2 XBP1 cis-element reporter, Attagene multiplex; actives raise or lower the signal
X-box-binding protein 1 (Homo sapiens), sequence (P17861 whole entry, looked up): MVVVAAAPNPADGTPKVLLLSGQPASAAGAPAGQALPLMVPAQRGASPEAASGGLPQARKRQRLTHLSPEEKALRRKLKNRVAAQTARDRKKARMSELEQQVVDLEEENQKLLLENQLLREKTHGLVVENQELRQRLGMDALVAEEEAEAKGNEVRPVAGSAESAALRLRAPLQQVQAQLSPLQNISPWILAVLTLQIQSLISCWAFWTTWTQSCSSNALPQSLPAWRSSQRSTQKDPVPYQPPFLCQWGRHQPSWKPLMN
Summary of the method: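 Changes in reporter transcript abundance, read by RT-PCR and capillary electrophoresis, reflect endogenous transcription factor activity. Transfected HepG2 cells received compound for 24 hours; DMSO defined baseline for bidirectional analysis.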

[16] = ATG_M_19_TRANS: Attagene TRANS-FACTORIAL HepG2 Assay for M19 Transcription Factor (Internal Marker) (AID 2282974; active means hit-call score of the fitted dose curve at least 0.9, where 1 is the maximum); conditions: HepG2 Attagene TRANS-FACTORIAL M19 internal marker reporter
Summary of the method: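 Using RT-PCR and capillary electrophoresis, reporter mRNA from transiently transfected human HepG2 cells was quantified following 24 h exposure; activity was fitted in the positive direction against DMSO.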

[17] = ATG_GAL4_TRANS: Attagene TRANS-FACTORIAL HepG2 Assay for GAL4 (Internal Marker) (AID 2282976; active means hit-call score of the fitted dose curve at least 0.9, where 1 is the maximum); conditions: HepG2 Attagene TRANS GAL4 internal marker reporter
Summary of the method: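 RT-PCR/capillary electrophoresis readout of reporter mRNA. HepG2, transient MRTU transfection (GAL4-UAS reporters), 24 h compound exposure. Background-control endpoint, positive direction vs DMSO baseline.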

[18] = biological target: Estrogen-related receptor gamma (Homo sapiens) (UniProt P62508); experiment: ATG_ERRg_TRANS: Attagene TRANS-FACTORIAL HepG2 Assay for human Estrogen-Related Receptor gamma (ERRg) (AID 2282977; active means hit-call score of the fitted dose curve at least 0.9, where 1 is the maximum;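 further: hits increase reporter signal over DMSO so potencies reflect activators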); conditions: HepG2 Attagene TRANS reporter, ERRg transactivation
Estrogen-related receptor gamma (Homo sapiens), sequence (P62508 whole entry, looked up, the tested form may be a part): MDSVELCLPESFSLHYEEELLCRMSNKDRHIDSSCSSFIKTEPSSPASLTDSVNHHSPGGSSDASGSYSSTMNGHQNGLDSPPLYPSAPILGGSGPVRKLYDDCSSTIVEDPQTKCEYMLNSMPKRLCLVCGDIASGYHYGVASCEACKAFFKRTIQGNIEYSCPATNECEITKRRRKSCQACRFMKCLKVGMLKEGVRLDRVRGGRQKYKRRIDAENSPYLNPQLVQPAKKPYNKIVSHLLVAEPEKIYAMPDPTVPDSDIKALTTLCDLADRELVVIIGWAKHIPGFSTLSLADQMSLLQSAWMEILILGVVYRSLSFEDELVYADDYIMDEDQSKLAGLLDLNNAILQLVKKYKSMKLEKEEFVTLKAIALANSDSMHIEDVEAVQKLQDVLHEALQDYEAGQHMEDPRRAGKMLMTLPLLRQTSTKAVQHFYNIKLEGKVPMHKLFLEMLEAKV
Summary of the method: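 Readout: fluorescent reporter-mRNA fragments resolved by capillary electrophoresis after RT-PCR and HpaI cut. Cells: transiently transfected HepG2 carrying GAL4-UAS reporters driven by exogenous NR-Gal4 chimeras, dosed 24 h. Activity fitted upward relative to DMSO baseline.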

[19] = biological target: Estrogen receptor (Homo sapiens) (UniProt P03372); experiment: ATG_ERa_TRANS: Attagene TRANS-FACTORIAL HepG2 Assay for human Estrogen Receptor alpha (ERa) (AID 2282970; active means hit-call score of the fitted dose curve at least 0.9, where 1 is the maximum); conditions: HepG2 Attagene TRANS ERa GAL4 reporter, mRNA
Estrogen receptor (Homo sapiens), sequence (P03372 whole entry, looked up, the tested form may be a part): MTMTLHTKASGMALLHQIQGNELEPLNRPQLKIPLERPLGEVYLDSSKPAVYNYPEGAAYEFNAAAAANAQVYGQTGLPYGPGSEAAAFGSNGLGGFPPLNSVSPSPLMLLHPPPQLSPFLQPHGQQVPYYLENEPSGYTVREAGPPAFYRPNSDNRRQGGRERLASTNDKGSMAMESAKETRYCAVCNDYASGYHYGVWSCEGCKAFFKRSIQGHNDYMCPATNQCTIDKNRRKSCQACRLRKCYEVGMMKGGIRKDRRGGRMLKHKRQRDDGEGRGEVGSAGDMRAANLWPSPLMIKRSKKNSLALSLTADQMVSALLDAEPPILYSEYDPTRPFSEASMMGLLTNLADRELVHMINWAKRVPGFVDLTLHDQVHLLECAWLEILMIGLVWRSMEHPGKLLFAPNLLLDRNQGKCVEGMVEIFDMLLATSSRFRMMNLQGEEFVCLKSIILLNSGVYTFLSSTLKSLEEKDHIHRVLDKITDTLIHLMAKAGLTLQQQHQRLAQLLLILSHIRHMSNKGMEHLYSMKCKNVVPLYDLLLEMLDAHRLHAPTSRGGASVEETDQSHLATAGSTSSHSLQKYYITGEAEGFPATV
Summary of the method: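 Reporter mRNA induction after 24 hours, detected by fluorescent RT-PCR and capillary electrophoresis, gives the read-out. Cells are HepG2 transiently transfected with GAL4-UAS reporter transcription units responding to chimeric NR-Gal4. Activity is taken as gain of signal over DMSO baseline.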

[20] = ATG_RORE_CIS: Attagene CIS-FACTORIAL HepG2 Assay for human RAR-related Orphan Receptor Element (RORE) (AID 2282959); conditions: HepG2 Attagene cis-factorial RORE reporter, mRNA; actives raise or lower the signal
Summary of the method: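 Transiently transfected HepG2 reporter cells were treated 24 h. Reporter transcripts were detected by RT-PCR and capillary electrophoresis, with bidirectional fitting against DMSO.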

Measured: AC50

C1CCOC1
active: [2] 37.3 µM
not listed: [19] | [20]
inactive: all other assays above

CN(C)c1cccc(O)c1
active: [2] 6.77 µM
not listed: [14] | [18] | [19] | [20]
inactive: all other assays above

CC(=O)c1ccccn1
not listed: [13] | [14] | [16] | [17] | [18] | [19] | [20]
inactive: all other assays above

O=[N+]([O-])c1cccc(Cl)c1
not listed: [13] | [16] | [17] | [18] | [20]
inactive: all other assays above

CC(C)C(OC(=O)c1ccccc1)C(C)(C)COC(=O)c1ccccc1 (stereo not drawn)
active: [2] 1.27 µM | [12] 1.52 µM
not listed: [14] | [17] | [18] | [19] | [20]
inactive: all other assays above

CCOC(=O)[C@@H](C)Oc1ccc(Oc2nc3ccc(Cl)cc3o2)cc1
active: [3] 100 µM
not listed: [13] | [14] | [17] | [19] | [20]
inactive: all other assays above

Cc1cc(C)nc(NS(=O)(=O)c2ccc(N)cc2)n1
active: [2] 46.5 µM
not listed: [12] | [14] | [17] | [18] | [19] | [20]
inactive: all other assays above

CCCC(C)=O
not listed: [5] | [12] | [13] | [14] | [16] | [17] | [18] | [19]
inactive: all other assays above
